The list is not random: actives were taken first. Their share in the collection is about 3.4%.
GPR151 activ = human GPR151 activation. Q8TDV0. PathHunter beta-arrestin GPR151 cells, luminescence. activation, % at 11.2 µM. actives 1% (n = 650,000). AID 1508602; in the data active means activation above about 4.9%;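 further: 0% = median of compound wells and 100% = cells with positive control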
Target sequence (Q8TDV0 whole entry, looked up): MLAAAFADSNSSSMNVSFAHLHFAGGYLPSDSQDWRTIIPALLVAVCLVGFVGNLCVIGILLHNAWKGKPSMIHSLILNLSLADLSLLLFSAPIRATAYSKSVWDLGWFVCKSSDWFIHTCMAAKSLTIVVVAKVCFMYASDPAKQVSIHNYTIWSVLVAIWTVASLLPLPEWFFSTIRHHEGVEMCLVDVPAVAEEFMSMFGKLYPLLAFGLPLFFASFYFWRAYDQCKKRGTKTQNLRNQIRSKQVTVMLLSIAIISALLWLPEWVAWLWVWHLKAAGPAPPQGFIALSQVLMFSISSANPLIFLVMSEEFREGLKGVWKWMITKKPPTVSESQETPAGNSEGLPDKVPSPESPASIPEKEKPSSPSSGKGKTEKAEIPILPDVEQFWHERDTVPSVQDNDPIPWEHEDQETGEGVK
TEAD-YAP block = TEAD-YAP interaction inhibition. HEK-TIYL cells, TEAD-Gal4/YAP UAS-luciferase luminescence. inhibition, % at 9.12 µM. actives 1.4% (n = 640,000); in the data active means inhibition above about 32%;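 further: 0% = median of test compound wells and 100% = reference inhibitor wells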
FBW7 act = activators of human E3 ligase FBW7; Q969H0; AlphaScreen FBW7–phospho-cyclin E peptide binding, activator screen; normalized activity (activation), % at 26.1 µM; actives 0.13% (n = 650,000); AID 1259310; in the data active means normalized activity above about 1.9%;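 further: purified mutant Fbw7 with reduced substrate affinity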
MITF inh = human MITF inhibition, primary screen | AlphaScreen MITF homodimerization, bead proximity signal | inhibition, % at 2.6 µM | actives 0.91% (n = 650,000) | AID 1259374; in the data active means inhibition above about 50%;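 further: 0% = vehicle wells with protein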
MITF inh conf = confirmation of human MITF inhibitors. actives 16% (n = 4,700). inhibition, % at 2.6 µM. shares compounds with MITF inh. AlphaScreen MITF homodimerization, biotin/His-MITF beads;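 active means inhibition above a cutoff derived from the DMSO control wells, cut at about 28% in these data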;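 further: 0% = MITF dimer wells with DMSO only; inhibitors lower the bead chemiluminescence by keeping MITF from dimerizing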
AS interf DR = AlphaScreen optical interference, dose response counter-screen; shares compounds with MITF inh; IC50, µM; actives 6% (n = 480); AlphaScreen optical interference counterscreen, cell-free; call rule not given here
AlphaScreen intf2 = optically interferes with AlphaScreen signal | actives 7.6% (n = 4,700) | LysRS AlphaScreen counterscreen, signal interference, triplicate | shares compounds with MITF inh | inhibition, % at 2.6 µM | AID 1259376;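 active means inhibition above a cutoff derived from the DMSO control wells, cut at about 30% in these data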
* hit, by the source's call; . = not tested or not shown.

SMILES | GPR151 activ | TEAD-YAP block | FBW7 act | MITF inh | MITF inh conf | AlphaScreen intf2 | others
Cc1ccnc(NC(=O)CCC(=O)N(CC(=O)NCCc2ccccc2)C2CCCC2)c1 | 3.0 | -9.7 | -0.1 | -2.5 | . | .
CN(C)CCNC(=O)Nc1ccccc1 | 1.1 | -3.8 | 0.4 | -12.5 | . | .
COCCCNC(=O)/C(C#N)=C/c1ccc(-c2ccc(C(=O)O)c(Cl)c2)o1 | 1.7 | 2.3 | -0.1 | 63.5* | 66.7* | -4.1 | AS interf DR=>6.48
O=C(CN1CCCCC1)Nc1c2c(nc3c1CCC3)CCCC2 | 0.9 | 5.1 | -0.1 | 71.3* | 0.9 | -3.5
Cc1ccc(C(C(=O)NC2CCCC2)N(C(=O)c2ccco2)C2CC2)cc1 (stereo not drawn) | 0.5 | 8.8 | 0.0 | 4.2 | . | .
N#CC1=C(N)OC2=C(COc3ccccc32)C1c1cccc(Cl)c1 (stereo not drawn) | 0.1 | 8.4 | 0.7 | 9.8 | . | .
CCCCNCCOc1ccccc1OCC | 2.5 | 5.8 | 0.0 | 60.8* | 33.1* | 6.3 | AS interf DR=>6.48
CCCn1cc(NC(=O)c2cc3ccccc3o2)cn1 | -1.3 | -55.2 | -0.1 | -8.6 | . | .
c1ccc(Oc2ccc(Nc3nccn4c(-c5ccoc5)cnc34)cc2)cc1 | 1.5 | -4.1 | -0.2 | -3.7 | . | .
COc1ccc(CN2CCN(c3ncnc4scc(-c5ccc(Cl)cc5)c34)CC2)cc1F | -0.5 | 0.1 | 0.7 | 14.6 | . | .
COc1ccc(/C=N\NC(=O)c2cccc([N+](=O)[O-])c2)c(OC)c1 | -1.2 | 5.7 | 0.7 | 13.3 | . | .
COCCCNCCCOc1ccc(C(C)(C)c2ccccc2)cc1 | 0.2 | 4.8 | -0.1 | 76.2* | 2.1 | 4.9
COc1cccc(N2C(=O)c3ccc(C(=O)Nc4c[nH]c(=O)[nH]c4=O)cc3C2=O)c1 | -0.6 | 0.1 | 0.5 | 11.3 | . | .
Cc1cccc(Cl)c1OCCOCCNCCN | 0.7 | 9.0 | 0.3 | 60.7* | 11.7 | 13.0
CCC(CC)N1CCN(Cc2ccco2)CC1 | -1.0 | -4.7 | 0.0 | 52.8* | 5.5 | 1.9
CCCCc1nc2ccccc2c(NC(=O)CNC2CCCCC2)c1CCC | -1.1 | 8.8 | -0.2 | 66.3* | 1.4 | 4.5
Cc1ncn(-c2ccc(N(C)c3ncc4cccc(-c5ccn[nH]5)c4n3)cc2)n1 | 0.0 | 14.8 | 0.7 | 57.7* | 57.4* | 10.0 | AS interf DR=>6.48
O=P(O)(O)C(Sc1ccc(Cl)cc1)P(=O)(O)O | 1.8 | . | -0.2 | 96.3* | 105.9* | -8.1 | AS interf DR=>6.48
O=C1N[C@@H](CSCc2ccccc2)C(=O)N2CCN(C(=O)NCc3ccccc3)C[C@H]12 | -1.0 | 11.0 | 0.1 | 80.3* | 73.3* | -14.0 | AS interf DR=>6.48
Cc1c(CNCCCc2ccccc2)c(C(=O)O)c(C)n1Cc1ccc(F)cc1Cl | -0.7 | 16.3 | -0.1 | 9.6 | . | .
Ic1ccc(Nc2nc3nonc3nc2N2CCCCC2)cc1 | 0.8 | 3.8 | -0.2 | 11.7 | . | .
CC(NCC1(N2CCOCC2)CCCCC1)C(=O)N1CCc2ccccc21 (stereo not drawn) | -2.0 | -3.2 | 0.0 | 53.0* | -0.5 | 7.3
Cc1ccc(S(=O)(=O)N2CCN(CC(=O)Nc3cc(Cl)ccc3C)CC2)cc1C | 4.3 | 2.9 | 0.3 | 53.0* | -10.0 | -6.5
O=C(O)c1cc(Cl)ccc1N=Cc1c(O)[nH]c2ccccc12 | 1.2 | 6.8 | 0.0 | 6.1 | . | .
CCOC(=O)c1c(NC(=O)CC)sc2c1CCC/C2=N/OC(C)=O | -0.1 | -3.4 | 0.0 | 1.3 | . | .
SMILES | GPR151 activ | TEAD-YAP block | FBW7 act | MITF inh | MITF inh conf | AlphaScreen intf2 | others
COc1ccc(NC(=O)CCCCCn2c(SCc3cccc([N+](=O)[O-])c3)nc3ccsc3c2=O)cc1 | -0.5 | 3.5 | 0.1 | -2.1 | . | .
O=[N+]([O-])c1ccccc1OCCCn1cnc2ccccc21 | 1.2 | -71.7 | -0.1 | 60.1* | 10.9 | 13.5
Cc1cccc(Nc2c([N+](=O)[O-])cc([N+](=O)[O-])c3nonc23)c1 | -0.2 | -13.9 | 0.0 | 55.6* | -4.8 | 6.1
CCC(C)N1C(=O)CCC1C(=O)N1CCN(c2ccc(F)cc2)CC1 (stereo not drawn) | 1.2 | -4.9 | 0.7 | -0.1 | . | .
COc1ccc(CN2CCN(C(=O)c3cc(OC)c(OC)c(OC)c3)CC2)cc1Br | -1.6 | -3.8 | 1.1 | 52.0* | 6.2 | 1.6
O=C(CN1CCOCC1)Nc1ccccc1N1CCCCCC1 | -0.3 | -2.1 | -0.2 | 69.0* | 14.6 | 10.8
Cc1ccc(COc2ccc(C=C3C(=O)NC(=O)NC3=O)cc2)cc1 | -2.2 | -35.5 | 0.2 | 7.3 | . | .
Cc1ccccc1NCC(=O)N/N=C\c1ccccc1Cl | -0.5 | -9.8 | 0.1 | 2.9 | . | .
c1ccc(C2CCC(N3CCN(Cc4cccnc4)CC3)CC2)cc1 (stereo not drawn) | -1.3 | 1.9 | -0.2 | 65.2* | -10.3 | 12.4
Cc1ccc(C2CC(=O)n3c(nc4ccccc43)N2)cc1 (stereo not drawn) | 1.0 | -7.1 | -0.1 | 11.9 | . | .
COC(=O)CN(c1ccc(C)cc1)S(=O)(=O)c1c(C)[nH]c(=O)[nH]c1=O | 1.7 | 1.9 | 0.0 | 5.7 | . | .
COc1cccc(CN2CCN(Cc3ccco3)CC2)c1OC | -2.0 | -6.9 | -0.2 | 41.9 | . | .
CCN1CCN(CCCOc2ccc(C#N)cc2)CC1 | -1.2 | 17.7 | 0.5 | 72.1* | 11.5 | 18.1
O=C(O)/C=C/C(=O)Nc1ccc(Sc2ccc([N+](=O)[O-])cc2)cc1 | 3.3 | -7.3 | -0.1 | 0.1 | . | .
CN1CCC(N(C)Cc2c(F)cccc2Cl)CC1 | 3.8 | 7.0 | -0.2 | 52.5* | 18.0 | 7.1
CCCCc1nc2ccccc2c(NC(=O)CN(CCCC)CCCC)c1CCC | 1.7 | -7.3 | 0.3 | 83.1* | 15.4 | -10.3
COc1ccc(CN2CCC3(CC2)CC3C(=O)NCc2cccnc2)cc1 (stereo not drawn) | 0.7 | -3.7 | -0.1 | -18.0 | . | .
CCOC(=O)c1ccc(OCC(O)CN2CCCC2)cc1 (stereo not drawn) | 3.6 | -2.8 | 0.0 | 52.0* | 9.5 | 8.2
Cc1cc(NC(=O)c2ccc([N+](=O)[O-])cc2)ccc1NC(=O)c1cccs1 | -0.6 | -5.2 | -0.1 | 5.0 | . | .
CN(C)CCCNc1ncnc2sc3c(c12)CCC3 | 1.5 | 19.9 | -0.1 | 78.8* | 13.0 | 29.9*
CCS(=O)(=O)N1CCCC(C(=O)N2CCc3ccccc3C2)C1 (stereo not drawn) | 0.4 | 4.1 | 0.2 | 5.4 | . | .
CC(=O)c1ccc(N2CCN(Cc3cccs3)CC2)cc1 | 0.3 | -19.2 | -0.1 | 55.8* | 5.0 | -0.1
CC(=O)c1ccc(N2CCN(Cc3ccccc3[N+](=O)[O-])CC2)cc1 | 0.1 | -12.2 | 0.1 | 50.8* | 1.3 | 2.2
C=C(C)Cn1c(SCCC)nc2sc3c(c2c1=O)CC(C)(C)OC3 | -0.3 | 6.2 | 0.0 | 1.8 | . | .
